According to PubChem BioAssay:
“And” between values parts separate entries of the source, which are not always exact repeats. Identical values can stand only once. For part of these data: Potency and affinity values are given separately. The source holds several records for some structures; these can differ, active in one and inactive in another. The source made the active and inactive calls. A call without a number means that no potency is given here. Unless noted, the rule behind the calls is not given here.

Assays:
[1] = antimalarial activity against Dd2 strain (AID 2302;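 active = growth inhibition above 50% at the single 2 µM test dose, taken to imply half-maximal potency below 2 µM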); settings: P. falciparum Dd2 in RBCs, LDH growth readout, 72 h; at 2 µM; stronger effect = higher value
[2] = HepG2 cytotoxicity, primary screen, cytotoxicity control for P. falciparum antimalarial project, cell-based, ATP luminescence (AID 2303;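 active = inhibition above 50%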); settings: HepG2 viability, 24-48 h, at 10 µM, stronger effect = higher value
[3] = target: L-lactate dehydrogenase (Plasmodium falciparum (isolate CDC / Honduras)) (UniProt Q27743); assay: PfLDH activity inhibition – cell lysate, 3D7 strain, counter-screen for P. falciparum growth inhibition project (AID 2304); settings: P. falciparum 3D7 crude extract, LDH APAD/NBT absorbance; at 2 µM; stronger effect = higher value
[4] = inhibition of 3D7 malaria parasite growth – strain 3D7 (AID 2306); settings: P. falciparum 3D7 erythrocytic growth, LDH absorbance, 72 h; at 2 µM; stronger effect = higher value
[5] = target: Calcium-dependent protein kinase 1 (Plasmodium falciparum (isolate 3D7)) (UniProt P62344); assay: PfCDPK1 kinase inhibitors, biochemical, TCAMS library (AID 1159585; cut-off not given, nearly all actives have IC50 up to about 0.98 µM;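 note: inhibitors leave more ATP so luminescence rises with inhibition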); settings: recombinant PfCDPK1, Kinase-Glo ATP depletion luminescence
[6] = target: Plasmodium falciparum protein kinase 6 (PK6, PF3D7_1337100) (UniProt Q8IDW1); assay: PfPK6 kinase inhibitors, biochemical, TCAMS library (AID 1159586); settings: recombinant PfPK6, Kinase-Glo ATP depletion luminescence
[7] = target: Protein kinase 7 (PK7), Plasmodium falciparum 3D7 (PF3D7_0213400) (UniProt Q7YTF7); assay: inhibition of Plasmodium PK7 catalytic activity – biochemical, TCAMS antimalarial set, Kinase-Glo luminescence (AID 1159587); settings: recombinant PfPK7, Kinase-Glo ATP depletion luminescence
[8] = target: Calcium-dependent protein kinase 4 (Plasmodium falciparum (isolate 3D7)) (UniProt Q8IBS5); assay: PfCDPK4 kinase inhibitors, biochemical, TCAMS library (AID 1159588; cut-off not given, nearly all actives have IC50 up to about 0.91 µM); settings: recombinant PfCDPK4, Kinase-Glo ATP depletion luminescence
Calcium-dependent protein kinase 4 (Plasmodium falciparum (isolate 3D7)), sequence (Q8IBS5 whole entry, looked up): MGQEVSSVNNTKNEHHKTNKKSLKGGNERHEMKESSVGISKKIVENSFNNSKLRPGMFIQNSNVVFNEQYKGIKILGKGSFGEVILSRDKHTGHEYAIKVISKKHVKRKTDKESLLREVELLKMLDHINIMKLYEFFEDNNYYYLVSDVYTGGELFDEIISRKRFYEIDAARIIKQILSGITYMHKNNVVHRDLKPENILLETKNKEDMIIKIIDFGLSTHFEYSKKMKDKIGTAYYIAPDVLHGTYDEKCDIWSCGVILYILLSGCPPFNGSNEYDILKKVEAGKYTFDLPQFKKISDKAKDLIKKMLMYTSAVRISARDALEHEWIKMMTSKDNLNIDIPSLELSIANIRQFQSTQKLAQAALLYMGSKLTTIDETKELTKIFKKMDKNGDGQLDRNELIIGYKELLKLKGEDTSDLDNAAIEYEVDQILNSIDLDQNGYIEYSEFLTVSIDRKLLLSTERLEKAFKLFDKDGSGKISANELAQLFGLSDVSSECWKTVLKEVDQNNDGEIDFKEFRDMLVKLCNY

Plasmodium falciparum protein kinase 6 (PK6, PF3D7_1337100), sequence (Q8IDW1 1-305): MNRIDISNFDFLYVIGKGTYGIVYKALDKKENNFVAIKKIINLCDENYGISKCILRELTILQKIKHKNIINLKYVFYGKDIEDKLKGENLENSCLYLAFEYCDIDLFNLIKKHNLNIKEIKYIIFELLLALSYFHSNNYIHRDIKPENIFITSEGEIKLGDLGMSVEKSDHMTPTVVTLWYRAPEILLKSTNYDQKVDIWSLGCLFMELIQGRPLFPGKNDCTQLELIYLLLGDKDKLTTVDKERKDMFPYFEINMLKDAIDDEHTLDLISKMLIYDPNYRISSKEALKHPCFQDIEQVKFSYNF
L-lactate dehydrogenase (Plasmodium falciparum (isolate CDC / Honduras)), sequence (Q27743 whole entry, looked up): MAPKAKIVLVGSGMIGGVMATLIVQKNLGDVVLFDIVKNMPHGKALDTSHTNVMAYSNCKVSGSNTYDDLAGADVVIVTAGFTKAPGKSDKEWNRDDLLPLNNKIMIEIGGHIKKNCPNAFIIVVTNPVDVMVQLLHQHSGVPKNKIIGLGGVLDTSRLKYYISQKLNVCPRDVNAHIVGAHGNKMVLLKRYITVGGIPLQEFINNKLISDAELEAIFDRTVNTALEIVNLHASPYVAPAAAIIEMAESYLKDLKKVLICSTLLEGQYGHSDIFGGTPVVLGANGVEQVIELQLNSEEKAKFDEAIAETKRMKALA
Calcium-dependent protein kinase 1 (Plasmodium falciparum (isolate 3D7)), sequence (P62344 whole entry, looked up): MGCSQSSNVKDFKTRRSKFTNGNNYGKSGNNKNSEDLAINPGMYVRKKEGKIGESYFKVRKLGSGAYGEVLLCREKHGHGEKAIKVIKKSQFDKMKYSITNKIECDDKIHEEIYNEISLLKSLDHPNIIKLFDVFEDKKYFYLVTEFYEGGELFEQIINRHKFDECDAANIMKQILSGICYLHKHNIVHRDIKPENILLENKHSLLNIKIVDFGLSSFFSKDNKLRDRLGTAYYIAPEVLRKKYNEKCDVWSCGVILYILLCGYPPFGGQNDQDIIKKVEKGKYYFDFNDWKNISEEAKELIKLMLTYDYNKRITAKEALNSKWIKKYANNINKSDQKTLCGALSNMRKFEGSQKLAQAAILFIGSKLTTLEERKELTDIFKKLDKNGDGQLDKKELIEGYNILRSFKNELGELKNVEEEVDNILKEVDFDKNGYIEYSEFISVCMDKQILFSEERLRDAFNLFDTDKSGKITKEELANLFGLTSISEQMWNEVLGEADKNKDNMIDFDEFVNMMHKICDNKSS
Protein kinase 7 (PK7), Plasmodium falciparum 3D7 (PF3D7_0213400), sequence (Q7YTF7 1-343): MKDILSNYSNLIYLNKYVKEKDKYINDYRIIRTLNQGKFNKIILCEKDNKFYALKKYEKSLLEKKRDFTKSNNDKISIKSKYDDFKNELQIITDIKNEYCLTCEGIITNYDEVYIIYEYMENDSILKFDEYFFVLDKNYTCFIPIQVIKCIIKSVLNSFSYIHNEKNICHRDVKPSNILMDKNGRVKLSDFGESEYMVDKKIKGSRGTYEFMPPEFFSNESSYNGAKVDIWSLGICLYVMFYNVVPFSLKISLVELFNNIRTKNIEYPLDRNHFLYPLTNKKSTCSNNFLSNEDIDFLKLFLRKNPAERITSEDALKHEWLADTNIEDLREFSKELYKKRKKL

Row | Structure (SMILES) | growth inhibition [1] | inhibition [2] | inhibition [3] | growth inhibition [4] | outcome [5] | outcome [6] | outcome [7] | outcome [8]
1 | CN1CCC(C(=O)Nc2ccc(-c3cccc(-c4nc5ccc(C(F)(F)F)cc5[nH]4)c3)cc2)CC1 | 97% (active) | 28% (inactive) | 0% (inactive) | 100% (active) | inactive | inactive | inactive | inactive
2 | COc1ccccc1C1CCN(C2CCC(NC(=O)/C=C/c3cc(F)cc(F)c3)CC2)CC1 (configuration not stated) | 15% (inactive) | 45% (inactive) | 0% (inactive) | 91% (active) | inactive | inactive | inactive | inactive
3 | N#Cc1cccc(NC(=O)Nc2ccc(-c3cccc(-c4nc5ccc(F)cc5[nH]4)c3)cc2)c1 | 100% (active) | 64% (active) | 4% (inactive) | 102% (active) | inactive | inactive | inactive | inactive
4 | COc1ccc(-c2cccc(NC(=O)c3ccc(F)cc3)c2)cc1CNC(C)C | 9% (inactive) | 32% (inactive) | 1% (inactive) | 83% (active) | inactive | inactive | inactive | inactive
5 | Fc1ccccc1COc1ccc(Nc2ncnc3ccc(I)cc23)cc1Cl | 37% (inactive) | 17% (inactive) | -4% (inactive) | 90% (active) | inactive | inactive | inactive | inactive
6 | O=C(/C=C/c1ccc(Cl)c(Cl)c1)NCCCCCN1CCCN(C(=O)Nc2cccc(F)c2)CC1 | 4% (inactive) | 20% (inactive) | -3% (inactive) | 97% (active) | inactive | inactive | inactive | inactive
7 | Cn1ccnc1S(=O)(=O)CCNCc1ccc(-c2ccc3ncnc(Nc4ccc(OCc5cccc(F)c5)c(Cl)c4)c3c2)o1 | 94% (active) | -2% (inactive) | -3% (inactive) | 101% (active) | inactive | inactive | inactive | inactive
8 | O=C(/C=C/c1ccc(Cl)c(Cl)c1)NC1CCC(CN2CCC(c3c[nH]c4ccncc34)CC2)CC1 (configuration not stated) | 96% (active) | 16% (inactive) | -1% (inactive) | 100% (active) | inactive | inactive | inactive | inactive
9 | COc1ccc(NC(=O)C2CCN(CCCCCNC(=O)/C=C/c3ccc(Cl)c(Cl)c3)CC2)cc1 | -4% (inactive) | 26% (inactive) | 6% (inactive) | 98% (active) | inactive | inactive | inactive | inactive
10 | CS(=O)(=O)c1ccc(CNCc2cccc(-c3cccc(-c4nc5ccc(F)cc5[nH]4)c3)c2)cc1 | 84% (active) | 11% (inactive) | -3% (inactive) | 102% (active) | inactive | inactive | inactive | inactive
11 | O=C(Nc1cccc(-c2cccc(-c3nc4ccccc4[nH]3)c2)c1)N[C@@H]1C[C@H]1c1ccccc1 | 22% (inactive) and 27% (inactive) | 40% (inactive) and 8% (inactive) | 2% (inactive) and 1% (inactive) | 87% (active) and 90% (active) | inactive | inactive | inactive | inactive
12 | O=C(/C=C/c1ccc(Cl)c(Cl)c1)NCCCCCN1CCC(NC(=O)Nc2cccc(C(F)(F)F)c2)CC1 | 11% (inactive) | 61% (active) | 4% (inactive) | 102% (active) | inactive | inactive | inactive | inactive
13 | CCNc1cc(C(=O)N[C@@H](Cc2ccccc2)[C@H](O)CNCCc2ccccc2)cc(N2CCCC2=O)c1 | 46% (inactive) | -4% (inactive) | 2% (inactive) | 92% (active) | inactive | inactive | inactive | inactive
14 | COc1ccc(NC(=O)c2cc(-c3ccc(NC(C)=O)cc3)cnc2N)cc1 | 5% (inactive) | 10% (inactive) | 4% (inactive) | 98% (active) | inactive | inactive | inactive | inactive
15 | O=C(Nc1ccc(C(F)(F)F)cc1)Nc1ccccc1N1CCNCC1 | 69% (active) | 39% (inactive) | 4% (inactive) | 94% (active) | inactive | inactive | inactive | inactive
16 | O=C(Nc1cccc(-c2ccc(-c3nc4ccc(F)cc4[nH]3)cc2)c1)c1cccnc1 | 92% (active) | 27% (inactive) | -4% (inactive) | 101% (active) | inactive | inactive | inactive | inactive
17 | CN1CCC(NCc2cccc(-c3cccc(-c4nc5ccc(C(F)(F)F)cc5[nH]4)c3)c2)CC1 | 101% (active) | 35% (inactive) | -1% (inactive) | 101% (active) | inactive | inactive | inactive | inactive
18 | Cc1ccc(NC(=O)NCCCCCN2CCC(c3c[nH]c4ccccc34)CC2)cc1I | 5% (inactive) | 96% (active) | 6% (inactive) | 94% (active) | inactive | inactive | inactive | inactive
19 | CC(C)c1ccc(CN2CCCCC(NC(=O)c3cc(-c4ccccc4Cl)cs3)C2)cc1 (configuration not stated) | 64% (active) | 8% (inactive) | 3% (inactive) | 100% (active) | inactive | inactive | inactive | inactive
20 | Fc1ccc2ncc(Cl)c(CCN3CCC(NCc4cc5c(cn4)OCCO5)CC3)c2c1 | 20% (inactive) | 24% (inactive) | -4% (inactive) | 93% (active) | inactive | inactive | inactive | inactive

Row | Structure (SMILES) | growth inhibition [1] | inhibition [2] | inhibition [3] | growth inhibition [4] | outcome [5] | outcome [6] | outcome [7] | outcome [8]
21 | Cc1cc(N[C@@H](Cc2ccccc2)C(=O)NCCc2ccccc2)nc(NCCc2ccc(F)cc2)n1 | 89% (active) | 9% (inactive) | 2% (inactive) | 99% (active) | inactive | inactive | inactive | inactive
22 | COc1ccc2ncc(F)c(C(O)CN3CCC(NCc4ccc5c(n4)NC(=O)CO5)CC3)c2c1 (configuration not stated) | 51% (active) and 88% (active) | 6% (inactive) and 51% (active) | 3% (inactive) and -2% (inactive) | 99% (active) and 100% (active) | inactive | inactive | inactive | inactive
23 | CC1CN(Cc2cccc(-c3ccc(-c4nc5ccc(F)cc5[nH]4)cc3)c2)CC(C)O1 (configuration not stated) | 88% (active) | 45% (inactive) | -3% (inactive) | 87% (active) | inactive | inactive | inactive | inactive
24 | COc1ccc2ncc(F)c(CCN3CC[C@H](NCc4cc5c(s4)CCCN5)[C@H](O)C3)c2n1 | 16% (inactive) | 2% (inactive) | 0% (inactive) | 96% (active) | inactive | inactive | inactive | inactive
25 | Cc1cccc2[nH]c(-c3cccc(-c4cccc(CNCCCN5CCCC5=O)c4)c3)nc12 | 76% (active) | 9% (inactive) | 2% (inactive) | 100% (active) | inactive | inactive | inactive | inactive
26 | Oc1ccc(Cl)cc1CN1CCCC(COC(c2ccc(F)cc2)c2ccc(F)cc2)C1 (configuration not stated) | 100% (active) | 20% (inactive) | 3% (inactive) | 98% (active) | inactive | inactive | inactive | inactive
27 | CCNc1cc(C)nc(Nc2ccc(NS(=O)(=O)c3ccccc3)cc2)n1 | 54% (active) | 41% (inactive) | -3% (inactive) | 100% (active) | inactive | inactive | inactive | inactive
28 | O=C(/C=C/c1ccc(Cl)c(Cl)c1)NCCCCCN1CC[C@H](NC(=O)c2ccc3c(c2)OCO3)C1 | 3% (inactive) | 32% (inactive) | 0% (inactive) | 94% (active) | inactive | inactive | inactive | inactive
29 | CCCOc1cccc(C(=O)N[C@@H](Cc2ccccc2)[C@H](O)CNCc2cccc(OC)c2)c1 | 18% (inactive) | 14% (inactive) | -3% (inactive) | 102% (active) | inactive | inactive | inactive | inactive
30 | CCCc1cn2c3c(cc(C(=O)N[C@@H](Cc4ccccc4)[C@H](O)CNC4CCCCC4)cc13)N(CC)S(=O)(=O)CC2 | 98% (active) | 2% (inactive) | -2% (inactive) | 98% (active) | inactive | inactive | inactive | inactive
31 | O=C(/C=C/c1ccc(Cl)c(Cl)c1)NC1CCN(Cc2ccc(O)cc2)CC1 | 43% (inactive) | -1% (inactive) | 3% (inactive) | 103% (active) | inactive | inactive | inactive | inactive
32 | Cc1ccccc1C1CCN(C2CCC(NC(=O)/C=C/c3cccc(F)c3)CC2)CC1 (configuration not stated) | 38% (inactive) | 46% (inactive) | -3% (inactive) | 84% (active) | inactive | inactive | inactive | inactive
33 | O=C(/C=C/c1ccc(Cl)c(Cl)c1)NC1CCN(CCCNC(=O)c2cccc(Cl)c2)CC1 | 28% (inactive) | 36% (inactive) | -2% (inactive) | 100% (active) | inactive | inactive | inactive | inactive
34 | O=C(Nc1ccccc1O)c1ccc(Oc2cccc(C(=O)Nc3ccccc3O)c2)cc1 | 70% (active) | 33% (inactive) | -1% (inactive) | 97% (active) | inactive | inactive | inactive | inactive
35 | Oc1ccc(OCc2ccccn2)cc1 | 0% (inactive) | 5% (inactive) | 2% (inactive) | 98% (active) | inactive | inactive | inactive | inactive
36 | N#Cc1cccc(NC(=O)Nc2ccc(CC(=O)N3CCc4cc(Cl)c(N5CCN(C/C=C/c6ccccc6)CC5)cc43)cc2)c1 | 61% (active) | -4% (inactive) | -4% (inactive) | 91% (active) | inactive | inactive | inactive | inactive
37 | NOCCCOc1ccc(Cl)cc1 | 0% (inactive) | 12% (inactive) | 0% (inactive) | 98% (active) | inactive | inactive | inactive | inactive
38 | O=C(Nc1cc(Cl)ccc1O)c1ccc(Oc2ccc(C(=O)Nc3cc(Cl)ccc3O)cc2)cc1 | 91% (active) | 32% (inactive) | -3% (inactive) | 97% (active) | inactive | inactive | inactive | inactive
39 | Cc1nc(-c2ccc(-c3ccc(NC(=O)c4coc5ccc(N6C[C@@H](C)N[C@@H](C)C6)cc45)cc3)c(C)c2)no1 | 88% (active) | 1% (inactive) | 1% (inactive) | 101% (active) | inactive | inactive | inactive | inactive
